Compounds without any hit were thinned out: in the full panel of roughly 83,000, 20% have a hit.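 Negative percent growth values reflect cell death: -40 means 40% of the cells present at the start died, and -100 means all died.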 The source made the active and inactive calls. The calls were made as follows: active = growth percent below 10; inactive = the rest.
Assays:
Assay in all cases: NCI-60 one-dose screen, 48 h (100 = growth as untreated, 0 = no growth, -100 = all killed)
Details in all cases: 10 µM unless noted
[1] = test system: T-47D breast
[2] = test system: MDA-MB-435 melanoma
[3] = test system: SW-620 colon
[4] = test system: MCF7 breast
[5] = test system: HCT-116 colon
[6] = test system: HCC-2998 colon
[7] = test system: KM12 colon

Measured: growth

Cc1ccc(S(=O)(=O)NN/C(N)=N\S(=O)(=O)c2cc(C)c(Cl)cc2SCc2ccccc2)cc1
inactive: [1] 87.9% | [2] 96.4% | [3] 96.6% | [4] 99.8% | [5] 94.6% | [6] 107% | [7] 97.3%

OC(c1cccc(OCc2ccccc2)c1)c1nnc(-c2ccccc2)o1 (stereo not drawn)
inactive: [1] 72.9% | [2] 101% | [3] 104% | [4] 95.1% | [5] 101% | [6] 112% | [7] 90.7%

CN(C)c1cnccn1
inactive: [1] 75.9% | [2] 100% | [3] 88.7% | [4] 87.3% | [5] 97.3% | [6] 112% | [7] 103%

CO/C(=C1/NC(=O)C(Cc2ccc(O)c(Br)c2)N(C)C(=O)C(C)NC(=O)CCC/C=C(\C)CCC(C)OC1=O)c1ccccc1 (stereo not drawn)
active: [1] -0.228% | [2] 3.86% | [4] -17.5% | [5] 8.19% | [6] -36.6%
inactive: [3] 18.2% | [7] 26.9%

O=c1[nH]nc(-c2ccc(Cl)cc2)cc1Cc1ccccc1
inactive: [1] 84.1% | [2] 106% | [3] 105% | [4] 92.2% | [5] 93% | [6] 113% | [7] 102%

COc1ccc(OC)c(C(=O)Nc2cccc(-c3cc(=O)c4ccccc4o3)c2)c1
inactive: [1] 85.6% | [2] 96.2% | [3] 96.8% | [4] 92% | [5] 88% | [6] 104% | [7] 92.5%

CCN(CC)CCOc1ccc(/C(=C(\C)c2ccc(OC)c(F)c2)c2ccc(Cl)cc2)cc1
inactive: [1] 89.7% | [2] 60.3% | [3] 63.2% | [4] 70.3% | [5] 46.4% | [6] 78.6% | [7] 19.1%

COC(=O)CNC(=O)C(=O)c1c(O)c(O)c(C(C)C)c2cc(C)c(-c3c(C)cc4c(C(C)C)c(O)c(O)c(C(=O)C(=O)NCC(=O)OC)c4c3O)c(O)c12
inactive: [1] 16% | [2] 55.1% | [3] 16% | [4] 18% | [5] 11% | [6] 33.8% | [7] 16.1%

CCc1nc2ccccc2[nH]1
inactive: [1] 123% | [2] 113% | [3] 104% | [4] 88.7% | [5] 102% | [6] 110% | [7] 113%

Cc1nc(Nc2ccc(NC(=S)Nc3ccccc3)cc2)nc2nc(Nc3cccc(Cl)c3)[nH]c(=O)c12
inactive: [1] 89.1% | [2] 108% | [3] 98.3% | [4] 89.8% | [5] 94.4% | [6] 114% | [7] 106%

O=C(NC1CCOCC1)c1ccc2c(c1)CN(c1ncc(Cc3cccc(-n4cccn4)c3)s1)CC2
inactive: [1] 38.9% | [2] 76.3% | [3] 107% | [4] 56.9% | [5] 47.6% | [6] 77% | [7] 84.9%

CC(C)OC(=O)NNC(=O)c1ccncc1
inactive: [1] 106% | [2] 109% | [3] 98.2% | [4] 88% | [5] 97.5% | [6] 119% | [7] 115%

Nc1ccc2c(S(=O)(=O)O)ccc(S(=O)(=O)O)c2c1
inactive: [1] 82.5% | [2] 107% | [3] 106% | [4] 93.1% | [5] 93.9% | [6] 98.7% | [7] 110%

CCNCCNc1cc(-c2ccc(F)cc2)c(C#N)c2nc3ccccc3n12
inactive: [1] 21.3% | [3] 10.8% | [4] 35.4% | [5] 24.5% | [6] 53.5% | [7] 66.4%
active: [2] -62.7%

N#Cc1c(N)n2c(nc1=Nc1ccc(Cl)cc1)sc1cc(Cl)ccc12
inactive: [1] 73.8% | [2] 102% | [3] 87.9% | [4] 60.5% | [5] 89.1% | [6] 107% | [7] 29.5%

CC(=O)Nc1ccc(C(=O)/C=C/c2ccccc2)cc1
active: [5] 1.2%
inactive: [1] 74.9% | [2] 89.1% | [3] 90.4% | [4] 24.3% | [6] 88.7% | [7] 22.8%

CCOC(=O)c1ccc(-c2ccc3cc(OC)ccc3c2)nc1C
inactive: [1] 91.6% | [2] 94.3% | [3] 102% | [4] 93% | [5] 78.1% | [6] 101% | [7] 100%

CCCCCOC(=O)c1cccc(NC(=O)CN(CC)CC)c1
inactive: [1] 91.9% | [2] 101% | [3] 105% | [4] 103% | [5] 74.9% | [6] 98.9% | [7] 104%

N#Cc1c(Oc2ccc([N+](=O)[O-])cc2)nc2sc3cc(Cl)ccc3n2c1=N
inactive: [1] 60.2% | [2] 111% | [3] 93.1% | [4] 61.8% | [5] 105% | [6] 117% | [7] 47.7%

CCOc1ccc(-c2nc3ccc(-c4nc5ccc(N6CCN(C)CC6)cc5[nH]4)cc3[nH]2)cc1OCC
active: [2] -2.53% | [3] 0.486% | [4] 7.04% | [5] -3.06% | [6] -15.9%
inactive: [1] 15.2% | [7] 43%

CCCCOC(=O)c1ccc(NC(=O)C(C)N2CCOCC2)cc1 (stereo not drawn)
inactive: [1] 107% | [2] 113% | [3] 101% | [4] 106% | [5] 77.6% | [6] 102% | [7] 109%

CCOC(=O)C(O)C(O)(c1ccccc1)c1ccccc1 (stereo not drawn)
inactive: [1] 93.6% | [2] 111% | [3] 109% | [4] 93.5% | [5] 105% | [6] 99.9% | [7] 101%

CCOC(=O)c1sc2ccc(NCc3nc[nH]c3C)cc2c1NC(=O)c1cc(OC)c(OC)c(OC)c1
inactive: [1] 76.2% | [2] 71.7% | [3] 79.8% | [4] 62.6% | [5] 55.4% | [6] 106% | [7] 93.7%

COc1cc(C(=O)/C=C/c2c(C(F)(F)F)nc3ccccn23)cc(OC)c1OC
active: [1] 8.03% | [2] -10.2% | [3] -29.6% | [4] -44.7% | [5] -84.3% | [6] -97.2% | [7] -82.7%

C=C1C(=O)O[C@H]2[C@H]1CC/C(COC(=O)/C=C\C(=O)NCc1ccc(Cn3c(=O)sn(-c4ccc(OC)cc4)c3=O)cc1)=C\CC[C@@]1(C)O[C@@H]21
active: [1] -51.6% | [2] -65.8% | [3] -53.6% | [4] -51.4% | [5] -65.5% | [6] -75.7% | [7] -64.5%

Cc1nc(Nc2ccc(NC(=S)Nc3ccccc3)cc2)nc2nc(SCc3ccccc3)[nH]c(=O)c12
inactive: [1] 88.5% | [2] 109% | [3] 108% | [4] 87.3% | [5] 112% | [6] 111% | [7] 107%

COc1ccc(N=c2nc3sc4cc(Cl)ccc4n3c(N)c2C#N)cc1
inactive: [1] 73.7% | [2] 99.6% | [3] 81.1% | [4] 61.2% | [5] 93.7% | [6] 95.5% | [7] 24.7%

O=C(NCCOCCOCCNc1cccc2c1C(=O)N(C1CCCNC1=O)C2=O)c1cc2c(o1)C(=O)c1ccccc1C2=O (stereo not drawn)
active: [2] -94.1% | [3] -6.93% | [4] -63.3% | [5] 0.0602% | [6] -56.2% | [7] -14.2%
inactive: [1] 14.9%

CC(=O)Nc1cccc(C2=CC(c3ccc(C)cc3)n3ncnc3N2)c1 (stereo not drawn)
inactive: [1] 87.5% | [2] 112% | [3] 102% | [4] 96.9% | [5] 103% | [6] 112% | [7] 97.2%

CCCCCCCCn1cc(C2=C(c3coc4ccc(OC)cc34)C(=O)NC2=O)c2ccccc21
inactive: [1] 115% | [2] 102% | [3] 99.1% | [4] 91.8% | [5] 104% | [6] 104% | [7] 104%

Clc1ccc(-c2cn(-c3ccccc3)c(-c3ccccc3)n2)cc1
active: [4] 9.74%
inactive: [1] 56.7% | [2] 87.7% | [3] 66.7% | [5] 27.2% | [6] 97.6% | [7] 53.6%

Nc1ccc(-c2cc3c(Nc4ccc(OCc5cccc(F)c5)c(Cl)c4)ncnc3s2)cc1
inactive: [1] 15.4% | [2] 43.8% | [3] 74.1% | [4] 26.2% | [5] 50.7% | [6] 38.6% | [7] 24%

CCNCCNc1cc(-c2ccc(C(=O)OC)cc2)c(C#N)c2nc3ccccc3n12
active: [3] 2.26% | [5] -19.5%
inactive: [1] 18.6% | [2] 73.2% | [4] 53.8% | [6] 49% | [7] 50.8%

Cc1nc(Nc2ccc(NC(=S)Nc3ccccc3)cc2)nc2nc(Nc3ccc(S(=O)(=O)O)cc3)[nH]c(=O)c12
inactive: [1] 87.3% | [2] 105% | [3] 116% | [4] 102% | [5] 103% | [6] 118% | [7] 120%

From PubChem BioAssay (NCI)
